Assay outcomes as filed in PubChem BioAssay.
HTT cytoprotect: cytoprotection in Huntington HTT-Q103 PC12 cell model | PC12 HTT-Q103 induced, cytoprotection, ATP luminescence, 40 h | Potency, µM (doses to about 56.4 µM), inactives show cytoprotection (ATP increase), actives largely listed as activators | 0.14% of 230,000 active | AID 1471; further: potency means the concentration at half of the fitted maximal effect; % of control where 0% means no effect; nearly all actives have a fitted effect of over 45% in size
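Readout: ATPlite luminescence (ATP level). Model: stable PC12, inducible Htt exon1 Q103-GFP. Inducer: tebufenozide, 100 nM final. Compounds: dose series. No G418 in medium.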
IMPase Li cell: IMPase inhibition in cells with lithium potentiation | 0.35% of 210,000 active | CHO-M1 cells, IP1 TR-FRET (IP-One), carbachol + lithium | AID 1457 | Potency, µM (series often up to 59.4 µM), for the others: at the highest dose activity, negative = IMPase inhibition, actives largely listed as inhibitors;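 further: IP1 builds up when IMPase is blocked and the TR-FRET signal falls; potency means the concentration at half of the fitted maximal effect; plate controls were basal vehicle for no effect and high inhibitor control for full effect; nearly all actives have a fitted effect of over 50% in size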
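Steps: plate 2000 CHO-M1 cells per well and culture 16–30 h; add compound and lithium; incubate 30 min, 37C; add d2-IP1 tracer and Eu cryptate anti-IP1 antibody in lysis buffer; read after 10 min at room temperature.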
HPGD block: inhibitors of human 15-hydroxyprostaglandin dehydrogenase (HPGD) | Potency, µM, without a hit: top-dose activity change, negative = inhibition, most hits filed as inhibitors | 4.3% of 150,000 active | purified HPGD, NADH fluorescence kinetic, PGE2 substrate | P15428; active means well fitted inhibition curve with a large enough effect, not every such curve was filed as active; inconclusive means small, poorly fitted or top-dose-only effect, or another doubt; inactive means no such curve, though single readings can be large or run the other way; further: potency means the concentration at half of the fitted maximal effect; on the % scale 0 is the no-effect control and ±100 the full control effect
Target sequence (P15428 whole entry, looked up): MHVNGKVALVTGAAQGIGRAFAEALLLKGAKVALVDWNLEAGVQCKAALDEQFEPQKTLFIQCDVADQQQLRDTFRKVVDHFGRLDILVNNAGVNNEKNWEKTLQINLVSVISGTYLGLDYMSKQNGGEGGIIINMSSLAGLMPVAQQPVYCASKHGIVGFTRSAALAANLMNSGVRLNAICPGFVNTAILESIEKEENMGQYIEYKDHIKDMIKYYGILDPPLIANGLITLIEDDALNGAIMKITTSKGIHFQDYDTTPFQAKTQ
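NADH formation kinetics: reaction with 30 uM PGE2 and 1 mM NAD+ (final), 20 nM enzyme, Tris-HCl pH 8 with Tween 20, after 15 min compound preincubation at room temperature. Fluorescence change, last versus first of five reads.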
ALDH1A1 block: ALDH1A1 (human) enzyme inhibition; Potency, µM (top dose mostly 75.3 µM), inactives show top-dose activity, negative = inhibition, hits mostly inhibitors; Purified ALDH1A1, NADH fluorescence, propionaldehyde substrate; 7.3% of 220,000 active; P00352; AID 1030; active means well fitted inhibition curve with a large enough effect, not every such curve was filed as active; inconclusive means small, poorly fitted or top-dose-only effect, or another doubt; inactive means no such curve, though single readings can be large or run the other way;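 further: potency means the concentration at half of the fitted maximal effect; plate controls were no enzyme wells and a reference inhibitor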
HTT aggregate: mutant huntingtin aggregation inhibition. AID 1688. PC12 HttQ103-GFP aggregates, Acumen cytometry, 40 h. Potency, µM (highest dose often 46.1 µM), for the others: at the top dose activity change, negative = inhibition, hits mostly inhibitors. 1.1% of 220,000 active; further: potency means the concentration at half of the fitted maximal effect; on the % scale 0 is the no-effect control and ±100 the full control effect; nearly all actives have a fitted effect of over 60% in size
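PC12 cells stably carrying ecdysone-inducible HTT exon 1 Q103–GFP were induced with tebufenozide (100 nM final) and treated with library compounds in titration. GFP aggregates in lysates were counted by laser scanning cytometry.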
IMPase cell inh: IMPase inhibition in cells; P97697; inhibition (IP1 accumulation), % at 46.1 µM; CHO-M1 cells, IP1 accumulation, HTRF TR-FRET ratio; 120,000 tested, under 10 active; active means well fitted curve in the direction sought with a large enough effect in the signal ratio, not every such curve was filed as active; inconclusive means small, poorly fitted or top-dose-only effect, or a change in a side signal; inactive means no such curve, though single readings can be large or run the other way; the % refers to the signal ratio;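 further: cells stimulated with carbachol in lithium chloride buffer; plate controls were DMSO basal wells for no effect and reference inhibitor wells for full effect; higher means more IMPase inhibition seen as more IP1 and lower FRET ratio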
Target sequence (P97697 whole entry, looked up): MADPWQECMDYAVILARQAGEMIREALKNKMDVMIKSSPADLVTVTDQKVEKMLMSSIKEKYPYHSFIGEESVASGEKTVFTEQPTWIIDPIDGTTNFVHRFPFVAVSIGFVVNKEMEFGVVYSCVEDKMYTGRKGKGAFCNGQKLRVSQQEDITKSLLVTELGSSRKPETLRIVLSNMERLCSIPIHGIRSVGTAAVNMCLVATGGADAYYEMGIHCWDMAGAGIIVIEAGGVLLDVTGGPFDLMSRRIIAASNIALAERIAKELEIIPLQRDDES
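CHO-M1 cells (CHO stably expressing M1 receptor), compound up to 46 uM final, stimulated with carbachol (50 uM as added) in buffer with 50mM LiCl, pH 7.4, 30 min at 37C. Cytosolic IP1 read by TR-FRET; AC50 from Hill fits.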
* = called active by the depositor; ? = inconclusive; · = no result shown; [ ] = remark or other dose. In the library only some 9.4% were active in any assay of this set; here they are far more common. Unless noted, the call rests on the fitted dose curve; in most records, active means well fitted curve in the direction sought with a large enough effect; inconclusive means small, poorly fitted or top-dose-only effect, or another doubt; inactive means no such curve, though single readings can be large; an effect the other way counts as inactive or inconclusive.

SMILES	HTT cytoprotect	IMPase Li cell	HPGD block	ALDH1A1 block	HTT aggregate	IMPase cell inh
COc1cccc(NC(=O)CC2S/C(=N\S(=O)(=O)c3ccccc3)N(c3ccccc3)C2=O)c1 (stereo not drawn)	28.1%[10 µM]	5.7%	-20.6%	20µM*	-10.5%	·
NC(=O)c1c(-c2ccc(Cl)cc2Cl)csc1NC(=O)Cc1ccccc1	-0.4%[10 µM]	19.0%	-14.9%	?	11.2µM*	·
CC1CCN(CC[C@@H]2CCCN2S(=O)(=O)c2cccc(O)c2)CC1	13.3%[1.9 µM]	·	·	·	·	12.5
S=c1[nH]cc(-c2ccccc2)n1-c1ccccc1Cl	·	0.3%	17.8µM*	0.891µM*	-6.5%	·
COc1ccc(-c2nc3cnc(N4CCOCC4)nc3n(Cc3cccc(OC)c3)c2=O)cc1	15.5%	15.8%	·	?	·	·
O=C(NCc1ccccc1)C1=C[C@H](C2CCCCC2)C[C@H](OCc2ccc(CO)cc2)O1	32.9%[10 µM]	19.6%	·	?	16.0%[9.22 µM]	·
CC(C)OC(=O)NCCOC(=O)Nc1ccc(Cl)c(Cl)c1	25.9%[10 µM]	6.8%	-7.3%	3.7%	7.08µM*	-5.2
CCc1cc(=O)oc2cc(C)cc(OCC(C)=O)c12	8.3%[10 µM]	·	·	·	22.3%[9.22 µM]	·
CC(=O)c1ccc(Sc2ccc(C(C)=O)cc2)cc1	-15.6%[10 µM]	-8.0%	17.8µM*	0.1%	30.3%	·
COC(=O)[C@@]1(Cc2ccc(F)cc2)[C@H]2c3cc(C(=O)N(C)C)n(Cc4ccc(C)o4)c3C[C@H]2CN1C(=O)c1ccccc1	-35.4%	13.0%	17.8µM*	-7.5%	·	·
O=C(NNc1nc2ccccc2nc1C(F)(F)F)c1ccccc1	-8.0%	9.9%[38.3 µM]	-8.0%	?	5.2%	2.3
COc1ccc(C(=O)OCC(=O)Nc2ccc(Cl)c(C(F)(F)F)c2)c(OC)c1OC	9.3%[10 µM]	9.6%	-17.9%	-2.0%	-0.1%	9.0
c1ccc(CN2CCC3(CC2)SSC2(CCN(Cc4ccccc4)CC2)SS3)cc1	4.2%[10 µM]	-3.6%	-4.3%	-6.6%[13.5 µM]	·	·
COc1ccc(/C=C2\NC(=S)N(CC3CCCO3)C2=O)c(OC)c1 (stereo not drawn)	-21.7%	4.5%[38.3 µM]	-14.8%	1.26µM*	3.5%	6.9
N#C/C(=C\c1ccc(N2CCOCC2)o1)C(=O)Nc1ccc(O)cc1	-124.1%	8.6%	·	20µM*	4.4%	·
C=CCn1sc(N)c(C(=O)OCC)c1=S	-5.5%	-1.7%[38.3 µM]	-6.1%	5.1%	-7.9%	-4.3
CCc1nc(SCc2cccnc2)c2c(=O)n(C)c(=O)n(C)c2n1	-4.4%[10 µM]	25.5%[38.3 µM]	0.0%	0.0%	7.5%	?
O=C(Nc1cccc(C(F)(F)F)c1)c1ccc2nc(-c3ccco3)c(-c3ccco3)nc2c1	-24.8%	28.6%[38.3 µM]	?	0.398µM*	2.5%	11.0
COc1ccccc1C1CC(=O)Oc2cc3c(cc21)OCO3 (stereo not drawn)	-20.7%	-1.2%	-18.0%	?	·	·
COc1ccc(C2C(C(=O)NCc3ccco3)CCC(=O)N2c2ccc(OC)cc2)cc1 (stereo not drawn)	-13.6%	-6.7%[38.3 µM]	2.6%	11.2µM*	1.1%	-5.6
Fc1ccc(NCc2ccccc2-c2nnc(-c3ccccc3Cl)o2)cc1	·	·	·	·	·	-2.7
N[C@H](Cc1cccc(-c2ccccc2CP(=O)(O)O)c1)C(=O)O	-19.5%[1.9 µM]	·	·	·	·	-1.3
CCc1[nH]nc2c1C1(C(=O)N(Cc3ccccc3)c3ccccc31)C(C#N)=C(N)O2 (stereo not drawn)	7.3%	21.4%[38.3 µM]	-15.4%	7.94µM*	12.7%	5.4
Cc1cc(C)nc(SCC(=O)c2cc3ccccc3oc2=O)n1	9.2%	17.1%[38.3 µM]	17.8µM*	14.1µM*	9.9%	8.2
O/N=C/c1cc(Br)cs1	1.2%[10 µM]	·	·	-0.7%	-8.4%[9.22 µM]	·
O=C1[C@H]2[C@H]3[C@H](O)[C@H](O)C/C(=N/OCc4ccccc4)[C@H]3CC[C@@H]2C(=O)N1c1cccc(Oc2ccccc2)c1	7.6%[10 µM]	·	·	1.7%[13.5 µM]	·	·
CC1(C)C(=O)Nc2ccccc2N1C(=O)COc1ncnc2c(Cl)cc(Cl)cc12	-11.2%	·	·	28.2µM*	-22.1%	-3.5
